The list is not random: actives were taken first. Their share in the collection is about 2.6%.
Peg3 prom inh: reduces Peg3 promoter-driven luciferase expression in HeLa | inhibition, % at 20 µM | actives 1.7% (n = 360,000) | HeLa PEG-Prom luciferase reporter, luminescence, overnight;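 active means inhibition of at least 50% at 20 µM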
KKLEB tox: CF airway cell cytotoxicity counter-screen | activity change (cytotoxicity), % at 5 µM | AID 602141 | actives 0.36% (n = 360,000) | KKLEB CF airway cells viability, ATPlite luminescence, overnight; stronger effect = lower value; cells stimulated with P. aeruginosa culture filtrate;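 active means corrected activity change at or below -50% at 5 µM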
Shn3 3UTR inh: inhibitors of Schnurri-3 3'UTR reporter in osteoblasts; Clone20 osteoblast Shn3 3'UTR firefly luciferase, 24 h; inhibition, % at 12.5 µM; actives 0.52% (n = 360,000); AID 588674;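 active means mean inhibition of at least 75% with every replicate also reaching 75%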;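 further: 0% = median of neutral control wells and 100% = pilot-screen positive control compound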
CF NFkB inh: blocks PAF-induced NF-kB reporter in cystic fibrosis cells | actives 0.86% (n = 360,000) | AID 588850 | inhibition, % at 5 µM | KKLEB NF-kB-GFP reporter, GFP fluorescence overnight;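 active means at least 50% inhibition at 5 µM, scaled per plate between neutral and stimulator controls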;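 further: PAF is a Pseudomonas aeruginosa culture filtrate used as stimulus; plate controls were PAF-stimulated DMSO wells for no effect and unstimulated DMSO wells for full effect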
HIF-2a inh: inhibitors of HIF-2a | actives 0.72% (n = 360,000) | 786-0 RCC cells HIF-2a reporter, luciferase luminescence, overnight | inhibition, % at 18.8 µM;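 active means inhibition of the luminescence signal of 40% or more relative to plate controls, in a single-dose primary screen at 18.75 µM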
Mdm2 MdmX conf: Mdm2/MdmX (human) interaction inhibition, confirmed; actives 99% (n = 740); shares compounds with HIF-2a inh; SaOS-2 split-luciferase Mdm2/MdmX complementation, luminescence; inhibition, % at 8 µM;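 active means mean inhibition of the luminescence signal across two replicates at or above 26 percent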
HIF-2a inh conf: confirmation of HIF-2a inhibitors | shares compounds with HIF-2a inh | 786-0 RCC cells, HIF-2a luciferase reporter luminescence, overnight | inhibition, % at 18.8 µM | actives 56% (n = 1,800);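 active means mean inhibition across four replicates of at least 40 percent at the single tested concentration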
HIF-1a counter: counter-screen for HIF-2a inhibitors: HIF-1a inhibition in MiaPaCa-2 cells; shares compounds with HIF-2a inh; MiaPaCa-2 HIF-1a luciferase reporter, desferoxamine, overnight; inhibition, % at 18.8 µM; actives 72% (n = 1,800); AID 651589;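 active means mean inhibition of the reporter signal across four replicates at the single tested dose of 50% or more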
Starred values were filed as active, the others as inactive; u = inconclusive; x = not tested or not shown.

SMILES | Peg3 prom inh | KKLEB tox | Shn3 3UTR inh | CF NFkB inh | HIF-2a inh | HIF-2a inh conf | HIF-1a counter | others
Cc1ccc(-c2ccc(=O)n(CC(=O)NCc3ccc(F)cc3)n2)cc1 | -0.1 | -8.1 | 0.3 | -3.8 | -5.3 | x | x
CN(C)C(CNC(=O)C1CCN(S(=O)(=O)c2cccc(C(F)(F)F)c2)CC1)c1ccccc1 (stereo unspecified) | 0.7 | -1.1 | 9.2 | -6.9 | -3.2 | x | x
COc1ccc(NC(=O)Cc2nnc(SCC(=O)c3ccc(F)cc3)n2C)cc1 | 10.0 | -6.8 | 3.4 | -4.8 | 8.6 | x | x
CCOc1ccc(OCc2cccc(C(=O)N3CCCCCC3)c2)cc1 | -85.9 | -7.4 | 44.4 | 10.1 | 44.4* | 28.3 | -70.5
O=S(=O)(CC(CN1CCCCC1)N1CCCCC1)c1ccc2ccccc2c1 (stereo unspecified) | 108.6* | -59.0* | 51.6 | 96.6* | 61.8* | 21.2 | 104.1*
NS(=O)(=O)c1ccc(N/N=C2/CCCCC2C2CCCCC2)c([N+](=O)[O-])c1 (stereo unspecified) | 40.1 | -10.7 | 65.8 | -3.9 | 54.9* | 1.9 | 103.8*
CCc1ccc2nc(N(CCCN(C)C)C(=O)c3ccc(S(=O)(=O)N4CCCC4)cc3)sc2c1 | -55.4 | -11.5 | 11.1 | -7.0 | -9.1 | x | x
O=C(CSc1nnc(NC(=O)c2ccc(F)cc2F)s1)NC1CCCC1 | -100.3 | 7.5 | -19.2 | 14.8 | -110.4 | x | x
CC(=O)c1cc(F)ccc1OCC(=O)N1CCN(c2ccc(F)cc2)CC1 | 12.5 | 1.1 | 9.3 | 9.1 | 5.9 | x | x
CC(O)CC(=O)OC[C@]12CC[C@H]3[C@@](C)(CC[C@H]4C(C)(C)CCC[C@]34C)[C@@H]1CC(C1=CC(=O)OC1O)O2 (stereo partly specified) | 99.1* | -88.0* | 93.0* | 104.4* | 93.4* | 96.2* | 107.5*
Cc1ccc(NC(=O)c2cc(-c3cccs3)nc3ccccc23)nc1 | 41.1 | -0.1 | 34.0 | -3.1 | -6.2 | x | x
C=CCn1c(CSc2ccc(C)cc2)n[nH]c1=S | -23.9 | 6.7 | -26.3 | 5.4 | 3.7 | x | x
CC(=O)SC(C[N+](=O)[O-])c1cn(C(C)=O)c2ccccc12 (stereo unspecified) | 106.0* | 5.0 | 34.6 | -16.7 | 46.4* | 96.3* | 85.7*
CCC(C)N(CC(=O)Nc1cccc(C)c1C)C(=O)CCl (stereo unspecified) | 43.5 | -20.5 | -49.8 | 8.8 | 51.0* | 45.9* | 53.5* | Mdm2 MdmX conf=102.7*
N=c1c2c(-c3ccccc3)c(-c3ccccc3)n(Cc3ccco3)c2ncn1CCCN1CCOCC1 | 99.1* | 0.2 | 20.3 | 21.5 | 6.8 | x | x | Mdm2 MdmX conf=102.0*
Cc1noc(/C=C/c2ccccn2)c1[N+](=O)[O-] | 26.4 | -10.7 | -53.9 | 5.0 | 72.7* | 86.5* | 106.4*
Cc1cc(C(=O)Nc2ccc(CC(=O)O)cc2)c(C)o1 | -17.1 | 5.4 | 3.6 | -17.6 | 48.5* | 60.4* | 44.0
CCc1ccc(/C=C2\SC(=S)N(CCCC(=O)Nc3nccs3)C2=O)cc1 | 4.5 | -15.4 | 25.7 | 13.2 | 36.7 | x | x
COC(=O)c1ccc(C(=O)Nc2ccc(C(C)C)cc2N)cc1 | -118.1 | 3.5 | -34.9 | -10.3 | -100.4 | x | x
O=C1C=CC(=O)N1c1ccccc1N1C(=O)C=CC1=O | 96.8* | -15.3 | 94.3* | 60.8* | 76.6* | 55.5* | -1.6
Cc1ccc(-c2nc3ncccc3o2)cc1NC(=O)c1ccc([N+](=O)[O-])o1 | 56.8* | 0.9 | -36.8 | 11.3 | 53.5* | -6.8 | 102.1*
CCN(CC)C(=S)SCC(=O)c1ccccc1 | -230.4 | 10.9 | -47.3 | 0.9 | -180.6 | x | x
CC1Cc2ccccc2N1S(=O)(=O)c1cccc(C(=O)N2CCCCC2)c1 (stereo unspecified) | 4.9 | -10.2 | 10.5 | -4.0 | 8.1 | x | x
COCCN(C(=O)CCl)C(C(=O)NC1CCCCC1)c1ccccc1C (stereo unspecified) | 60.3* | -21.0 | 14.0 | 32.9 | 65.6* | 23.0 | 91.3*
CCCS(=O)(=O)NCCc1csc(-c2ccc(OC)c(OC)c2)n1 | 2.9 | 1.2 | 24.6 | 2.4 | 11.0 | x | x
SMILES | Peg3 prom inh | KKLEB tox | Shn3 3UTR inh | CF NFkB inh | HIF-2a inh | HIF-2a inh conf | HIF-1a counter | others
CCN(CC)CCCNc1ncnc2scc(-c3ccc(F)cc3)c12 | 8.4 | -1.1 | -5.3 | -4.9 | 15.5 | x | x
N#C/C(=C\C=C\c1ccccc1[N+](=O)[O-])C(=O)NCc1ccccc1 | 104.6* | -2.0 | -18.5 | -35.3 | 80.7* | 61.0* | 102.1*
CC(C)[C@H](N)C(=O)N[C@H]1CCC2C3CC=C4C[C@@H](O)CC[C@]4(C)C3CC[C@@]21C (stereo partly specified) | 91.6* | -71.5* | 19.6 | 7.5 | 55.0* | 1.9 | 90.0*
CC(=O)Nc1ccccc1NC(=O)C/C(C)=N/NC(=O)c1cccnc1 | 15.5 | 16.1 | -12.2 | -21.0 | 6.2 | x | x
Cc1ccccc1CS(=O)(=O)c1nnc([C@H](CC(C)C)NC(=O)OC(C)(C)C)o1 | 95.5* | -2.2 | u | 48.6 | 69.0* | 14.1 | -5.0
CCCCn1c(N)c(N(CC(C)C)C(=O)c2ccc(OCc3c(C)noc3C)cc2)c(=O)[nH]c1=O | 3.7 | -0.1 | 1.4 | -11.9 | -2.8 | x | x
CCOC(=O)C1=CCN(S(=O)(=O)c2ccc(C)cc2)C1c1ccccc1 (stereo unspecified) | 9.9 | -9.5 | -40.2 | -5.1 | -5.6 | x | x
Cc1cc(C)nc(SCc2ccc(C(=O)NNC(=O)Nc3cccc(Cl)c3)cc2)n1 | 75.1* | -8.2 | 16.7 | 39.8 | 89.8* | 49.6* | 104.8*
CN(C)CCCn1c(=S)[nH]c2ccccc2c1=O | -3.3 | 12.1 | -9.1 | -8.8 | 17.1 | x | x
CCc1nc2ccc(C(=O)Nc3cccc(OCC(=O)N(C)C)c3)cn2c1N(C=O)Cc1ccc(OC)cc1 | 3.2 | 15.1 | 0.4 | 0.7 | 9.0 | x | x
CCC(CC)C(=O)NCc1ccc(Cl)cc1 | 2.9 | 5.8 | -1.1 | -13.7 | 13.2 | x | x
CCCCCc1nnc(NC(=O)CN2C(=O)C3CCCCC3C2=O)s1 (stereo unspecified) | 11.0 | 14.0 | -18.2 | -26.5 | 11.9 | x | x
Cc1c(C)c2ccc(OCc3ccc(C(=O)O)o3)c(C)c2oc1=O | -41.1 | -4.0 | 8.1 | 11.2 | 49.9* | 5.2 | -38.4
CC1=NN(C(N)=S)C(C)(C)C1 | 15.7 | -0.6 | -3.3 | -9.3 | 20.1 | x | x
C#CCN(C[C@@H]1[C@@H](OC(=O)NCc2ccccc2F)[C@@H](OC(=O)NCc2ccccc2F)Cn2c(=O)ccc(=O)n21)S(=O)(=O)c1ccc(C)cc1 | 96.7* | -85.2* | 96.2* | 76.7* | 95.2* | 97.1* | 106.4*
